Data as given in paper PMC4336329 (PLoS ONE, 2015).
The campaign covered roughly 310,000 compounds. About 2,200 (0.71%) showed an effect of 50% or more. The effect is printed as a negative number. The full list was thinned out, with strong results kept by preference.

The compounds below were run against human ether-à-go-go-related gene (hERG) potassium channel (human, UniProt Q12809) (assay: primary screen, population patch clamp on CHO cells stably expressing hERG; higher = less effect of the substance).
Chain of human ether-à-go-go-related gene (hERG) potassium channel (Q12809 whole entry, looked up): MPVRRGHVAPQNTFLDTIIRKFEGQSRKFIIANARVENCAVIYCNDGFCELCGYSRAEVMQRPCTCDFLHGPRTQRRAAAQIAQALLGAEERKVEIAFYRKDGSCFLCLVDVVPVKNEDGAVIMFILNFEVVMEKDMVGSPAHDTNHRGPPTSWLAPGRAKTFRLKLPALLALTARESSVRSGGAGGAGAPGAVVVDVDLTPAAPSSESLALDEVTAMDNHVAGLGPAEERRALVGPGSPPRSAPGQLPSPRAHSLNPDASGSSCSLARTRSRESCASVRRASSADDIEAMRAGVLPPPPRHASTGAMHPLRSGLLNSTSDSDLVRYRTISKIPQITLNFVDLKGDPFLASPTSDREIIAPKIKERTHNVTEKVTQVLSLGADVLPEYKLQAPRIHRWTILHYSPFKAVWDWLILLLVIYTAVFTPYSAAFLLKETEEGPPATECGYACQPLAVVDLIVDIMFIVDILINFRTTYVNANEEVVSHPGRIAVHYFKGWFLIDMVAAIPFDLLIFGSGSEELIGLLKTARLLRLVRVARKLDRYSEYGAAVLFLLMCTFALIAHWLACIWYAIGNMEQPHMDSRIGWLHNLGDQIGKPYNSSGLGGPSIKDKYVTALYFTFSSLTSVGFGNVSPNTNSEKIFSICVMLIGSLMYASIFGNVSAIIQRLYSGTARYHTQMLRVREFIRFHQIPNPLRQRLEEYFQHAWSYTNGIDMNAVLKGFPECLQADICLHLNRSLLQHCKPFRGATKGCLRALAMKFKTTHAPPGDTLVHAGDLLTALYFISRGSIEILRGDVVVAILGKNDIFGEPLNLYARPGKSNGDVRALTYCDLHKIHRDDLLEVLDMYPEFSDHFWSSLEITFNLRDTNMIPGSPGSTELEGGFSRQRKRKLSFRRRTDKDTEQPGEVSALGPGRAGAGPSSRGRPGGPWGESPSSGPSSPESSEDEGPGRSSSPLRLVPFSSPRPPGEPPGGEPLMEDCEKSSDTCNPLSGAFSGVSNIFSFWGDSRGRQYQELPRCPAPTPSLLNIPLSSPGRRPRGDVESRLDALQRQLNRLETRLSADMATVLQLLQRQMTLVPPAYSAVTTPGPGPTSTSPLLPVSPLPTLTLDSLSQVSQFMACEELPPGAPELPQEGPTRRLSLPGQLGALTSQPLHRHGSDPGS

| SMILES | hERG current change (%, negative = inhibition) at 1uM [%] |
| --- | --- |
| Cc1ccccc1N1C(=O)C(Oc2ccc(Cl)cc2)C1CNCCCOC(C)C (centres unmarked) | -3.82 |
| O=c1[nH]c(SCc2ccccc2)nc2c1cnn2-c1ccc(F)cc1 | 4.7 |
| CC(C)C(=O)Nc1ccc2c(c1)oc1ccccc12 | 11.8 |
| CCCCN1C(=O)C(=O)N(CC(=O)NC2CCCc3ccccc32)C1=O (centres unmarked) | 8.35 |
| Cc1ccc(-c2csc(N(CCCN(C)C)C(=O)c3ccco3)n2)cc1.Cl | -36.6 |
| O=[N+]([O-])c1ccc(-c2nc(Nc3ccc(O)cc3)c3ccccc3n2)cc1 | 13 |
| CC(C)N(Cc1nc(-c2ccc(Cl)cc2)no1)C(=O)CN(C)S(=O)(=O)c1ccc(Cl)cc1 | -5.47 |
| COc1ccc(C(=O)CSc2nnc(-c3cc4ccccc4cc3O)n2Cc2ccco2)cc1 | -16.2 |
| Cl.Clc1ccc(-c2ccc(CNCc3ccccn3)o2)cc1 | -5.94 |
| O=C(NO)c1ccc(C(=O)N(C2CCCCC2)C2CCCCC2)cc1 | 3.06 |
| Cc1nn(-c2ccccc2)c(Cl)c1/C=C(\CC(=O)O)c1nc2ccccc2s1 | 2.95 |
| CCCCS(=O)(=O)N1CCC(C(=O)Oc2ccc(Cl)cc2)CC1 | 17.9 |
| CC(C)OC(=O)COc1cc(O)c2c(=O)cc(-c3ccccc3)oc2c1 | 10.8 |
| COc1ccccc1-c1nnc(NC(=O)c2ccc(S(=O)(=O)N(C)Cc3ccccc3)cc2)o1 | 4.43 |
| CCOP(=O)(OCC)/C(C#N)=C/c1ccc([N+](=O)[O-])cc1 | -4.07 |
| Cc1ccc2c(c1)N(CC(=O)Nc1ccccc1F)C(=O)CO2 | 17.1 |
| COc1ccc(OCC(O)CN(C2CCCCC2)C2CCCCC2)cc1.Cl (centres unmarked) | -37.9 |
| COc1ccc(N2CCN(CCCNC(=O)c3ccc(CS(=O)(=O)c4ccc(Cl)cc4)o3)CC2)cc1 | -71.2 |
| CCCCC(=O)Nc1cccc(NC(=O)CC)c1 | 10.3 |
| O=C(Nc1ccc(F)cc1)C(c1ccccc1)N1CCN(CC(=O)N2CCOCC2)CC1 (centres unmarked) | -14.5 |
| CCN(CC)CCOC(=O)c1ccc(N/C=C(/C#N)c2nc(-c3cccc(OC)c3)cs2)cc1 | 13.7 |
| O=C(O)CCn1nnc(-c2ccccc2)n1 | 10.7 |

| SMILES | hERG current change (%, negative = inhibition) at 1uM [%] |
| --- | --- |
| O=C(NCc1cccnc1)Nc1ccc(Cl)cc1 | -18.3 |
| CCN(C(=O)CSc1nc2cc(Cl)ccc2c(=O)n1CC(C)C)C1CCS(=O)(=O)C1 (centres unmarked) | 10.7 |
| Fc1ccc(OCCOCCN2CCNCC2)cc1.O=C(O)C(=O)O | 10.4 |
| CC1CCN(CCOc2ccc(C(=O)c3ccccc3)cc2)CC1.O=C(O)C(=O)O | 3.49 |
| COC(=O)c1ccc(CN2CCCC(C(=O)c3ccccc3OC)C2)cc1 (centres unmarked) | -6.6 |
| C/C(=N\N1C(=O)CSC1=S)c1ccc(Br)cc1 | 1.48 |
| Br.N=C1c2ccccc2CN1NC(=O)C1CC1 | 7.71 |
| CC(=O)c1ccc(NC(=O)CN2CCC(C(=O)c3ccc(F)cc3)CC2)cc1 | 6.3 |
| CCCCn1c(N)c(N(CCOC)C(=O)C2CCN(S(=O)(=O)c3ccc(C)cc3C)CC2)c(=O)[nH]c1=O | 14.6 |
| N#Cc1ccc(OCC(O)CN2CCN(c3ncc(C(F)(F)F)cc3Cl)CC2)cc1 (centres unmarked) | -81.4 |
| COC(=O)c1[nH]c2ccc(Br)cc2c1NC(=O)C(C)N1CCN(C2CCCCC2)CC1 (centres unmarked) | -82.6 |
| O=C(CN1CCN(Cc2ccccc2)CC1)Nc1nc2ccccc2s1 | -24.1 |
| CCOc1ccc(NC(=S)N2CCC(NC(=O)c3ccccc3)CC2)cc1 | -3.48 |
| Cl.Fc1ccc(C(OCCN2CCN(CCCc3ccccc3)CC2)c2ccc(F)cc2)cc1 | -71.3 |
| O=S(=O)(c1cccc(-c2nnc(SCc3nc4ccccc4s3)o2)c1)N1CCOCC1 | -2.26 |
| Cc1ccsc1C(=O)C1CCCN(Cc2cccn2-c2ccc(Cl)cn2)C1 (centres unmarked) | -84.3 |
| CO/N=C/c1ccc(N2CCN(C(=O)c3ccc(F)cc3)CC2)c([N+](=O)[O-])c1 | -78.1 |
| N=c1c(S(=O)(=O)c2ccc(Br)cc2)cc2c(=O)n3ccccc3nc2n1C1CCCCC1 | 21.1 |
| CC(C)c1csc(CN2CCN(Cc3ccccc3)C(CCO)C2)n1 (centres unmarked) | 10.1 |
| Cl.O=C(CCN1CCN(C/C=C/c2ccccc2)CC1)Nc1ccccc1Cl | -47.6 |
| COC(=O)C1CC(=O)N(c2ccc(C)cc2)C1 (centres unmarked) | 4.3 |
| O=C(CN1CCOCC1)Nc1ccc([N+](=O)[O-])cc1Br | -11.7 |

| SMILES | hERG current change (%, negative = inhibition) at 1uM [%] |
| --- | --- |
| Cc1ccc(OCC(=O)Nc2ccc3c(c2)nc(CCN2CCN(C)CC2)n3C)cc1 | -5.14 |
| CCOC(=O)C1(Cc2ccccc2C(F)(F)F)CCN(C(C)CCn2cccn2)CC1 (centres unmarked) | -40.8 |
| COc1ccc(-c2csc(/C=C/c3ccc4c(c3)OCO4)n2)cc1OC | 2.68 |
| CC(C)(C)NC(=O)/C(=C\C=C\c1ccccc1)NC(=O)c1ccc([N+](=O)[O-])cc1 | 11.2 |
| CC(Oc1ccc2ccc(=O)oc2c1)C(=O)NC1CCN(Cc2ccccc2)CC1 (centres unmarked) | -38.3 |
| COc1ccc(-c2nc(CS(=O)CC(=O)NCc3ccco3)c(C)o2)cc1 (centres unmarked) | -1.89 |
| COC(=O)c1ccccc1NC(=O)CN1CCOCC1 | 5.34 |
| COc1ccc(CCN(C)C2CCCN(S(=O)(=O)c3ccccc3)C2)cc1OC (centres unmarked) | -64.9 |
| Cc1ccc(NC(=O)c2nn(C34CC5CC(CC(C5)C3)C4)cc2[N+](=O)[O-])cc1 | -2.47 |
| Cc1ccccc1OCC(O)CN1CCN(CC(O)COc2ccccc2C)CC1 (centres unmarked) | -50.4 |
| CCCOc1ccc(N2CC(C(=O)Nc3ccccc3C(=O)NCc3ccco3)CC2=O)cc1 (centres unmarked) | -29.5 |
| CCCn1c(N)c(N(CCOC)C(=O)c2ccc(F)cc2)c(=O)[nH]c1=O | 12.9 |
| O=[N+]([O-])c1ccc(C[n+]2cccc3c4ccccc4ccc32)cc1.[Br-] | -18 |
| CCN1C(=O)C(CC(=O)Nc2ccc(F)cc2)N(CCCN2CCN(c3ccc(F)cc3)CC2)C1=S (centres unmarked) | 0.806 |
| Cc1cc(C(=O)NC2CC(C)(C)Cc3c2cnn3-c2cccc(F)c2)n(C)n1 (centres unmarked) | 3.12 |
| Cc1ccc(S(=O)(=O)N2CCN(c3ccc(C(F)(F)F)cc3[N+](=O)[O-])CC2)cc1 | 2.51 |
| COc1cccc(COC(=O)C2CCN(S(=O)(=O)c3ccc(Cl)cc3)CC2)c1OC | 5.7 |
| COc1ccc(NC(=O)Cn2nnc(C(=O)NCCc3ccc(OC)c(OC)c3)c2N)c(OC)c1 | -1.5 |
| COc1ccccc1/C=C/CN1CCCC(CCC(=O)NCc2ccc(F)c(F)c2)C1 (centres unmarked) | -26.2 |
| O=C(C/C(=N\NC(=O)c1ccccc1Br)C(F)(F)F)c1cccs1 | 3.65 |
| O=C(NCc1ccccc1)c1onc(CSc2ccc(F)cc2)c1C(=O)NCCCN1CCOCC1 | -54.9 |
| O=C(NCCc1ccc(Cl)cc1)/C(=C/c1cccnc1)NC(=O)c1ccccc1 | -53.8 |

| SMILES | hERG current change (%, negative = inhibition) at 1uM [%] |
| --- | --- |
| COc1ccc(CCNC(=O)c2cc([N+](=O)[O-])ccc2N2CCOCC2)cc1 | 1.7 |
| Cc1sc2ncnc(N3CCOCC3)c2c1C | -5.93 |
| CCCCN(CC)C(=O)Cc1ccccc1OC | 18 |
| CCOC(=O)c1cnc2ccc(OC)cc2c1NCc1ccccc1 | -33.4 |
| CCC(=O)N1CCN(c2ccccc2NC(=O)c2ccc([N+](=O)[O-])o2)CC1 | -60.5 |
| COc1ccc(CCN(C)CC(O)COc2c(C)ccc(C)c2C)cc1OC (centres unmarked) | -68.7 |
| COc1ccc(Nc2nc(N)nc(CN3CCOCC3)n2)cc1 | 1.93 |
| O=C(Nc1ccccc1N1CCCCC1)c1cccc([N+](=O)[O-])c1 | 9.68 |
| CCn1ncc(NC(=O)Nc2cccc(C(F)(F)F)c2)c1C(N)=O | 5.39 |
| COc1ccc(C(=O)C2CCCN(Cc3cccn3-c3ccccn3)C2)cc1F (centres unmarked) | -87.1 |
| Nc1nc(CN2CCN(C(=O)c3ccco3)CC2)nc(Nc2cccc(Cl)c2)n1 | -76.3 |
| O=C(NCCN1CCN(S(=O)(=O)c2ccc([N+](=O)[O-])cc2)CC1)C(=O)Nc1ccccc1 | 2.87 |
| CN1CCN(c2ccc(S(=O)(=O)N3CCCCC3)cc2NC(=O)Cc2c(F)cccc2Cl)CC1 | -7.39 |
| O=C(NC(=S)Nc1ncc(Br)cc1Br)c1cncc(Br)c1 | 4.04 |
| O=C(NCCCN1CCCC1=O)c1ccc(Cl)c(S(=O)(=O)N2CCCCC2)c1 | 9.57 |
| CCCCn1c(CCCNC(=O)CC)nc2ccccc21 | -3.85 |
| CCN(CC)S(=O)(=O)c1cccc(C(=O)Nc2ccc(C#N)cc2)c1 | -74 |
| OC(COc1ccc(F)cc1)CN1CCN(CC(O)COc2ccc(F)cc2)CC1 (centres unmarked) | -51.1 |
| NS(=O)(=O)c1cccc(NC(=O)CCCC2CCCCC2)c1 | 7.26 |
| CCN(CCn1cccn1)C(=O)CC1C(=O)NCCN1Cc1ccc(OC)c(OC)c1 (centres unmarked) | 2.76 |
